Compound activity: PubChem, several laboratories
TAG inh: inhibitors of triacylglycerol accumulation. H9c2 cells, Nile Red lipid (TAG) fluorescence; cells loaded with 200 µM oleic acid. inhibition, % at 12.5 µM. hit rate 0.66% among 230,000. AID 651582;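 active means pattern-corrected inhibition of lipid staining of at least 50% with the nuclear-stain viability signal not falling by more than 50%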;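 further: 0% = DMSO wells and 100% = triacsin C control wells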
CHT block: inhibits the human high affinity choline transporter. Q9GZV3. CHT-expressing cells, membrane potential dye, choline response; hits give low values. B-score at 10 µM. hit rate 0.86% among 310,000;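 active means B-score over 3 SD under the library average, and starting fluorescence ratio not unusually high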;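 further: choline stimulus applied at its EC90 after an EC20 pre-addition; B-score computed on integrated fluorescence ratio after choline addition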
CHT allo act: allosteric activators of human choline transporter CHT. Q9GZV3. CHT-expressing cells, membrane potential dye, choline EC20; hits give high values; LV-AA mutant CHT in HEK293 cells. B-score at 10 µM. hit rate 0.49% among 310,000. AID 488977;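 active means initial fluorescence not abnormally high and integrated response B-score, plate-corrected, over 3 SD above library mean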
Kir21 inh: inhibitors of mouse Kir2.1 inward-rectifier potassium channel; P35561; HEK293-Kir2.1, FluxOR thallium flux fluorescence; hits give low values; B-score at 10 µM; hit rate 0.85% among 310,000;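 active means fluorescence ratio B-score at or below minus 3 SD of library scores, with starting-brightness B-score within 2 SD, cut at about -4.2 in these data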;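 further: channel flux triggered by added potassium and thallium sulfate stimulus; B-score of peak minus minimum fluorescence over baseline after thallium stimulus; more negative B-score means stronger Kir2.1 block with less thallium influx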
Target sequence (P35561 whole entry, looked up): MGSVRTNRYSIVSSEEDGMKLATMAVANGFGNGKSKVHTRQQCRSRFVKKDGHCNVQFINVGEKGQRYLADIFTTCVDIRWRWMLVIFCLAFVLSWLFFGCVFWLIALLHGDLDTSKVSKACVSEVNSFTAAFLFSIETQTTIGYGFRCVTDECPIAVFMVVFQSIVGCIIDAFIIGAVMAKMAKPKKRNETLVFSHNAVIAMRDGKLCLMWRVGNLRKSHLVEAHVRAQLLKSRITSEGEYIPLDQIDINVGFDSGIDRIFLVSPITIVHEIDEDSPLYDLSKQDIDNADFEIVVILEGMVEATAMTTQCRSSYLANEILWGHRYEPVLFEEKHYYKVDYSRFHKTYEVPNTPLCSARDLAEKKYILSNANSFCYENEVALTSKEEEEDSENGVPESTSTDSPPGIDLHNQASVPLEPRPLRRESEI
CHT inh conf: confirmation of human choline transporter CHT inhibitors; CHT-expressing cells, choline membrane potential dye; LV-to-AA substituted CHT, HEK293 cells; CHT activity remaining % of control (hits give low values), % at 10 µM; shares compounds with CHT block; hit rate 70% among 2,400;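 active means choline transporter activity left, mean of duplicates at 10 µM, below buffer-only control mean minus 3 SD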;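 further: depolarization triggered by choline at its EC90 following an EC20 pre-addition; 0% = hemicholinium-3 full block and 100% = buffer-only control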
HEK293 MPD ctr: counter-screen for CHT inhibitors: effect in parental HEK293 cells; shares compounds with CHT block; hit rate 4% among 2,400; AID 493222; membrane potential ratio readout (active if shifted either direction beyond buffer ±3SD; no single direction) at 10 µM; membrane potential dye, choline response; active = decrease or increase beyond buffer ±3SD;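 further: parental cells lack the transporter so any hit is non-specific; ratio is peak minus trough fluorescence over baseline after EC90 choline challenge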
* hit, by the source's call; i = inactive; . = no result shown. Hits are enriched below; roughly 2% of the tested compounds scored in any of these assays.

SMILES | TAG inh | CHT block | CHT allo act | Kir21 inh | CHT inh conf | HEK293 MPD ctr
Cc1ccc(S(=O)(=O)NCCC(=O)NC(C)CCc2ccccc2)cc1 (configuration not stated) | -2.6 | -5.05* | i | -1.27 | 49.6%* | i
COc1ccc(Nc2nc(C)c(-c3ccccc3)s2)cc1 | . | -8.48* | i | . | i | i
CCNc1ccc(S(=O)(=O)N2CCCCC2)cn1 | -13.8 | . | . | . | . | .
CCC(NC(=O)CCc1nnc(-c2cc(C)on2)o1)C12CC3CC(CC(C3)C1)C2 (configuration not stated) | 12.8 | -7.89* | i | -1.94 | 44.4%* | i
COC(=O)CN1C(c2ccc(OC)cc2)=Nc2ccc(Cl)cc2C1c1ccccc1 (configuration not stated) | -31.8 | i | i | -2.15 | . | .
CC(C)OC(=O)c1c(NC(=O)C2CC=CCC2C(=O)O)sc2c1CCCCC2 (configuration not stated) | 8.2 | -5.16* | i | 0.95 | i | i
O=C(NNC1=C(C(=O)C(F)(F)F)CCC1)c1ccc(Cl)cc1 | . | -5.05* | i | 2.34 | 40.1%* | i
Cc1nonc1NC(=O)CSc1ccc(-c2ccccc2)nn1 | . | -7.98* | i | -1.48 | 23.3%* | i
CC(=O)c1ccc(N2CCN(C(=O)C3CCCN(c4ncnc5c4nc4n5CCCCC4)C3)CC2)cc1 (configuration not stated) | . | -5.89* | i | -0.5 | 31.6%* | i
Cc1[nH]n(-c2ccccc2)c(=O)c1C(C[N+](=O)[O-])c1ccc(Br)cc1 (configuration not stated) | -8.9 | i | i | -0.32 | . | .
COC(=O)C(Oc1ccc2c(-c3ccc(OC)cc3)cc(=O)oc2c1)c1ccccc1 (configuration not stated) | -8.9 | -6.17* | i | -1.25 | i | i
Cc1ccc2[nH]c(=O)c3cc(C(=O)N(C)c4ccccc4C)sc3c2c1 | 8.9 | i | i | 0.45 | . | .
Cc1ccccc1Nc1nnc(SCC2CCCCO2)s1 (configuration not stated) | . | i | i | -0.84 | . | .
COc1ccc(NC(=O)c2ccc(Cl)cc2)c[n+]1[O-] | . | i | i | 0.09 | . | .
Cc1ccc(Cl)c2c1=NC(=O)C=2c1[nH]c(=S)[nH]c1O | 10.1 | -5.78* | i | 0.05 | i | i
Cc1cccn2c(=O)nc(SCC(=O)NCCc3ccccc3)nc12 | -5.4 | i | i | -1.08 | . | .
O=C(c1ccccc1)c1ccc[nH]1 | 5.0 | . | . | . | . | .
CC(COc1ccccc1)N1CCC(CO)(Cc2ccccc2)CC1 (configuration not stated) | -6.8 | i | i | -0.63 | . | .
Cc1nccn1C[C@@H]1CCc2c(c3ccccc3n2C)C1=O | -1.2 | -5.75* | i | 0.21 | 11.6%* | i
NC[C@H](Cc1ccccc1)NCCCCC1CCCCC1 | 10.4 | . | . | . | . | .
CC12CC3CC(C)(C1)CC(NCc1ccncc1)(C3)C2 | 19.4 | i | i | -0.56 | . | .
C=CCN1C(=O)C(Cc2ccccc2Cl)SC1=Nc1ccc(C(=O)O)cc1 (configuration not stated) | 5.0 | i | i | 0.76 | . | .
Cn1c(=N)n(CC(=O)c2ccc(Br)cc2)c2ccccc21 | 9.9 | i | i | -0.38 | . | .
COc1ccc(CNC(=O)CN(C(=O)Cn2nnc(-c3ccccc3F)n2)c2ccc(C)cc2)cc1 | -4.3 | -5.2* | i | -1.11 | i | i
O=C(O)c1cccc2c1C(=O)c1cc([N+](=O)[O-])cc([N+](=O)[O-])c1-2 | 4.1 | . | . | . | . | .
CCOC(=O)c1cc(NC(=O)c2ccoc2C)cc(C(=O)OCC)c1 | . | -6.11* | i | 1.73 | 39.6%* | i
COc1ccc(C(=O)Nc2ccccc2N2CCN(C(=O)c3ccccc3)CC2)cc1Br | 15.5 | i | i | 0.02 | . | .
Cc1cc(C)nc(NS(=O)(=O)c2ccc(NC(=O)C3COc4ccccc4O3)cc2)n1 (configuration not stated) | . | -6.36* | i | -0.08 | 40.9%* | i
